# The panel holds about 83,000 compounds, 20% with a hit somewhere; the sample as a whole holds those more often.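 Compound tested at a single concentration for 48 hours in 96-well plates; a percent growth value below 10 was scored as active.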 A number with no mark means an inactive call. Active and inactive are the calls of the source.
# How the values were obtained:
# Test in all cases: NCI-60 one-dose screen, 48 h (100 = growth as untreated, 0 = no growth, -100 = all killed)
# HCT-15 colon = tested on: HCT-15 colon
# HT29 colon = tested on: HT29 colon
# SNB-75 CNS = tested on: SNB-75 CNS
# SNB-19 CNS = tested on: SNB-19 CNS
# U251 CNS = tested on: U251 CNS
# PC-3 prostate = settings: 10 µM unless noted
# SK-MEL-5 melanoma = tested on: SK-MEL-5 melanoma
# UACC-62 melanoma = tested on: UACC-62 melanoma
# LOX IMVI melanoma = tested on: LOX IMVI melanoma
# SK-MEL-28 melanoma = tested on: SK-MEL-28 melanoma
structure (smiles),measurement,setting,value
COc1ccc(Nc2ncnc3sc4c(c23)CCN(Cc2ccccc2)C4)cc1,growth,HCT-15 colon; 10 µM unless noted,74.9%
same,growth,HT29 colon; 10 µM unless noted,98.1%
same,growth,SNB-75 CNS; 10 µM unless noted,89.2%
same,growth,SNB-19 CNS; 10 µM unless noted,90.8%
same,growth,U251 CNS; 10 µM unless noted,88.9%
same,growth,PC-3 prostate,68.8%
same,growth,SK-MEL-5 melanoma; 10 µM unless noted,70.4%
same,growth,UACC-62 melanoma; 10 µM unless noted,43.5%
same,growth,LOX IMVI melanoma; 10 µM unless noted,52.2%
same,growth,SK-MEL-28 melanoma; 10 µM unless noted,99.8%
CN1CCN(CCS(=O)(=O)Nc2cc(-c3ccc4ncnc(Nc5ccc(F)c(Cl)c5)c4c3)cnc2Cl)CC1,growth,HCT-15 colon; 10 µM unless noted,24.5%
same,growth,HT29 colon; 10 µM unless noted,12%
same,growth,SNB-75 CNS; 10 µM unless noted,22.1%
same,growth,SNB-19 CNS; 10 µM unless noted,10.1%
same,growth,U251 CNS; 10 µM unless noted,16.5%
same,growth,PC-3 prostate,20.2%
same,growth,SK-MEL-5 melanoma; 10 µM unless noted,-75.9% (active)
same,growth,UACC-62 melanoma; 10 µM unless noted,-3.28% (active)
same,growth,LOX IMVI melanoma; 10 µM unless noted,-57.5% (active)
same,growth,SK-MEL-28 melanoma; 10 µM unless noted,4.33% (active)
O=C(NC(=S)N1CCN(c2ncnc3c2cnn3-c2ccccc2)CC1)c1ccc(F)cc1,growth,HCT-15 colon; 10 µM unless noted,49.9%
same,growth,HT29 colon; 10 µM unless noted,78%
same,growth,SNB-75 CNS; 10 µM unless noted,53.7%
same,growth,SNB-19 CNS; 10 µM unless noted,84.9%
same,growth,U251 CNS; 10 µM unless noted,85.9%
same,growth,PC-3 prostate,71.9%
same,growth,SK-MEL-5 melanoma; 10 µM unless noted,56%
same,growth,UACC-62 melanoma; 10 µM unless noted,74.2%
same,growth,LOX IMVI melanoma; 10 µM unless noted,63.4%
same,growth,SK-MEL-28 melanoma; 10 µM unless noted,85.6%
Nc1nnc(CS(=O)(=O)c2ccccc2)s1,growth,HCT-15 colon; 10 µM unless noted,99.9%
same,growth,HT29 colon; 10 µM unless noted,94.6%
same,growth,SNB-75 CNS; 10 µM unless noted,102%
same,growth,SNB-19 CNS; 10 µM unless noted,103%
same,growth,U251 CNS; 10 µM unless noted,95.6%
same,growth,PC-3 prostate,93%
same,growth,SK-MEL-5 melanoma; 10 µM unless noted,131%
same,growth,UACC-62 melanoma; 10 µM unless noted,91%
same,growth,LOX IMVI melanoma; 10 µM unless noted,84.6%
same,growth,SK-MEL-28 melanoma; 10 µM unless noted,112%
CC1=C(C(=O)OCc2ccccc2)C(c2ccc(N(C)C)cc2)n2c(nc3ccccc32)N1 (stereo not drawn),growth,HCT-15 colon; 10 µM unless noted,71.4%
same,growth,HT29 colon; 10 µM unless noted,100%
same,growth,SNB-75 CNS; 10 µM unless noted,61.2%
same,growth,SNB-19 CNS; 10 µM unless noted,86.2%
same,growth,U251 CNS; 10 µM unless noted,90.4%
same,growth,PC-3 prostate,80.8%
same,growth,SK-MEL-5 melanoma; 10 µM unless noted,71.7%
same,growth,UACC-62 melanoma; 10 µM unless noted,42%
same,growth,LOX IMVI melanoma; 10 µM unless noted,75.7%
same,growth,SK-MEL-28 melanoma; 10 µM unless noted,79.9%
CC(=O)c1ccc2c(N)c(C(=O)Nc3ccc(C(F)(F)F)cc3)sc2n1,growth,HCT-15 colon; 10 µM unless noted,40.7%
same,growth,HT29 colon; 10 µM unless noted,82.2%
same,growth,SNB-75 CNS; 10 µM unless noted,84.7%
same,growth,SNB-19 CNS; 10 µM unless noted,67.9%
same,growth,U251 CNS; 10 µM unless noted,72.6%
same,growth,PC-3 prostate,70.2%
same,growth,SK-MEL-5 melanoma; 10 µM unless noted,-5% (active)
same,growth,UACC-62 melanoma; 10 µM unless noted,59.7%
same,growth,LOX IMVI melanoma; 10 µM unless noted,37.8%
same,growth,SK-MEL-28 melanoma; 10 µM unless noted,87.2%
O=Cc1cncc(-c2ccc3ncnc(N4CCc5cc(F)c(Cl)cc54)c3c2)c1,growth,HCT-15 colon; 10 µM unless noted,18.7%
same,growth,HT29 colon; 10 µM unless noted,56.6%
same,growth,SNB-75 CNS; 10 µM unless noted,-12.6% (active)
same,growth,SNB-19 CNS; 10 µM unless noted,49.5%
same,growth,U251 CNS; 10 µM unless noted,48.5%
same,growth,PC-3 prostate,23.6%
same,growth,SK-MEL-5 melanoma; 10 µM unless noted,19.5%
same,growth,UACC-62 melanoma; 10 µM unless noted,13.4%
same,growth,LOX IMVI melanoma; 10 µM unless noted,20.8%
same,growth,SK-MEL-28 melanoma; 10 µM unless noted,44.2%
CC/C(=C(\c1ccc(O)cc1)c1ccc(OCCN(C)C(=O)CCOCCNC(=O)c2ccc3c(c2)CN([C@@H]2CCC(=O)NC2=O)C3=O)cc1)c1ccccc1,growth,HCT-15 colon; 1 µM,110%
same,growth,HCT-15 colon; 10 µM,103%
same,growth,HT29 colon; 1 µM,95%
same,growth,HT29 colon; 10 µM,89%
same,growth,SNB-75 CNS; 1 µM,59%
same,growth,SNB-75 CNS; 10 µM,64.2%
same,growth,SNB-19 CNS; 1 µM,92.7%
same,growth,SNB-19 CNS; 10 µM,90.1%
same,growth,U251 CNS; 1 µM,95.3%
same,growth,U251 CNS; 10 µM,92.6%
same,growth,SK-MEL-5 melanoma; 1 µM,95.4%
same,growth,SK-MEL-5 melanoma; 10 µM,87.9%
same,growth,UACC-62 melanoma; 1 µM,95.9%
same,growth,UACC-62 melanoma; 10 µM,95%
same,growth,LOX IMVI melanoma; 1 µM,104%
same,growth,LOX IMVI melanoma; 10 µM,94.4%
same,growth,SK-MEL-28 melanoma; 1 µM,102%
same,growth,SK-MEL-28 melanoma; 10 µM,102%
Cc1cc(C)c2[nH]c(=O)c(C(c3nnnn3Cc3ccc4c(c3)OCO4)N3CCN(C)CC3)cc2c1 (stereo not drawn),growth,HCT-15 colon; 10 µM unless noted,110%
same,growth,HT29 colon; 10 µM unless noted,110%
same,growth,SNB-75 CNS; 10 µM unless noted,115%
same,growth,SNB-19 CNS; 10 µM unless noted,101%
same,growth,U251 CNS; 10 µM unless noted,104%
same,growth,PC-3 prostate,111%
same,growth,SK-MEL-5 melanoma; 10 µM unless noted,107%
same,growth,UACC-62 melanoma; 10 µM unless noted,104%
same,growth,LOX IMVI melanoma; 10 µM unless noted,100%
same,growth,SK-MEL-28 melanoma; 10 µM unless noted,105%
O=C1/C(=C/c2cnc(-c3ccccc3)s2)SC(=S)N1Cc1ccc2c(c1)OCO2,growth,HCT-15 colon; 10 µM unless noted,81.2%
same,growth,HT29 colon; 10 µM unless noted,111%
same,growth,SNB-75 CNS; 10 µM unless noted,-30.1% (active)
same,growth,SNB-19 CNS; 10 µM unless noted,16.7%
same,growth,U251 CNS; 10 µM unless noted,42%
same,growth,PC-3 prostate,97.9%
same,growth,SK-MEL-5 melanoma; 10 µM unless noted,96.9%
same,growth,UACC-62 melanoma; 10 µM unless noted,61.5%
same,growth,LOX IMVI melanoma; 10 µM unless noted,66.6%
same,growth,SK-MEL-28 melanoma; 10 µM unless noted,103%
CCOc1ccccc1NC(=O)N/C(N)=N/c1nc2ccccc2s1,growth,HCT-15 colon; 10 µM unless noted,2.52% (active)
same,growth,HT29 colon; 10 µM unless noted,-48.7% (active)
same,growth,SNB-75 CNS; 10 µM unless noted,32.8%
same,growth,SNB-19 CNS; 10 µM unless noted,14.7%
same,growth,U251 CNS; 10 µM unless noted,10.4%
same,growth,PC-3 prostate,23.3%
same,growth,SK-MEL-5 melanoma; 10 µM unless noted,-40.9% (active)
same,growth,UACC-62 melanoma; 10 µM unless noted,28.1%
same,growth,LOX IMVI melanoma; 10 µM unless noted,0.997% (active)
same,growth,SK-MEL-28 melanoma; 10 µM unless noted,54.3%
c1n[nH]cc1-c1nc2ccc3[nH]ncc3c2c2c1CC1(CC2)COC1,growth,HCT-15 colon; 10 µM unless noted,70.5%
same,growth,HT29 colon; 10 µM unless noted,52.1%
same,growth,SNB-75 CNS; 10 µM unless noted,-5.96% (active)
same,growth,SNB-19 CNS; 10 µM unless noted,47.4%
same,growth,U251 CNS; 10 µM unless noted,39.5%
same,growth,PC-3 prostate,53%
same,growth,SK-MEL-5 melanoma; 10 µM unless noted,44.7%
same,growth,UACC-62 melanoma; 10 µM unless noted,18.7%
same,growth,LOX IMVI melanoma; 10 µM unless noted,38.5%
same,growth,SK-MEL-28 melanoma; 10 µM unless noted,44.5%
